ClpP mod: qHTS Assay for Activators of ClpP; purified B. subtilis ClpP, FRET peptide cleavage, 20 min; Potency, µM (titrated, usually from 57.5 µM), for inactives: at the highest dose activity change, negative = active; 1.9% of 340,000 active; active means well fitted falling curve with a large enough effect; inconclusive means small, poorly fitted or top-dose-only effect; inactive means no such curve, though single readings can be large or run the other way; further: the source files actives as falling curves though it sought activators and does not explain the sign; nearly all actives have a fitted effect of over 65% in size
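Buffer: 100 mM Tris/HCl pH8, 100 mM KCl, 0.05% low protease BSA, 2.5% glycerol, 0.01% Tween-20. ClpP 10 microg/mL final; 20 min RT; delta FRET normalized to ADEP and DMSO controls.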
DT40 TDP1 CPT: DT40-hTDP1 cell growth loss with CPT | chicken DT40 Tdp1-/-;hTDP1 cells + 20 nM CPT, ATP luminescence, 48 h | AID 686979 | 12% of 420,000 active | Potency, µM (titrated, usually from 46.2 µM), inactives show at the highest dose activity change, negative = growth inhibition, usual class: inhibitors; further: on the % scale 0 is the no-effect control and ±100 the full control effect; nearly all actives have a fitted effect of over 55% in size
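Chicken DT40 Tdp1-/- cells stably complemented with human TDP1 were seeded at 400 cells/well in medium containing 20 nM camptothecin, exposed to pin-transferred compounds, and grown at 37 °C for at least 48 hr. Viability was read as ATP luminescence.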
TDP1 block: inhibitors of human tyrosyl-DNA phosphodiesterase TDP1; Q9NUW8; recombinant TDP1, AlphaScreen DNA substrate cleavage; Potency, µM (highest dose often 130 µM), inactives show top-dose activity change, negative = inhibition, hits mostly inhibitors; 0.28% of 350,000 active; AID 485290; further: on the % scale 0 is the no-effect control and ±100 the full control effect; nearly all actives have a fitted effect of over 40% in size
Target sequence (Q9NUW8 whole entry, looked up): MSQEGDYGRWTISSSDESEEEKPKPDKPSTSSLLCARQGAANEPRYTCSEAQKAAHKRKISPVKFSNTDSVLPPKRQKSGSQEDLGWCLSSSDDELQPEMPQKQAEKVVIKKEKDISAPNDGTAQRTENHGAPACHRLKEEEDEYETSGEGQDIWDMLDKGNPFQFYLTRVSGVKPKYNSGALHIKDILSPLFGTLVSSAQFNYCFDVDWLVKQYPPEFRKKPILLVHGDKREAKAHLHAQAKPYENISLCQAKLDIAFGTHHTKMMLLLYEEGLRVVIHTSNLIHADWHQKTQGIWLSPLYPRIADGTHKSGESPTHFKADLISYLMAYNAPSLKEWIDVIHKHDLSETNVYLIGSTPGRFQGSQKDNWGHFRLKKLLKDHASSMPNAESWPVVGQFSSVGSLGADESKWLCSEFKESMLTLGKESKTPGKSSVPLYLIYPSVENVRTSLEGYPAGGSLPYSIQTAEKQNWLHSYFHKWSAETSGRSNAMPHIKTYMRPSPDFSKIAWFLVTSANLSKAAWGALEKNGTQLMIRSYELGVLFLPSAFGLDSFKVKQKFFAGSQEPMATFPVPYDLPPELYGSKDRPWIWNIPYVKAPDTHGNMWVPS
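Recombinant E. coli-expressed Tdp1 (1 nM) preincubated with compound 15 min at RT, then 5'-biotin/3'-phosphotyrosine-FITC DNA substrate (15 nM) added for 5 min. AlphaScreen beads (10 ug/ml) added, 10 min RT; tyrosine-FITC cleavage read as signal loss.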
DT40 TDP1 no CPT: qHTS for Inhibitors of human tyrosyl-DNA phosphodiesterase 1 (TDP1): qHTS in cells in absence of CPT; DT40 Tdp1-/- hTDP1 cells, no CPT, ATP luminescence, 48 h; Potency, µM (top dose mostly 46.2 µM), inactives show at the highest dose activity change, negative = growth inhibition, hits mostly inhibitors; 15% of 420,000 active; further: on the % scale 0 is the no-effect control and ±100 the full control effect; nearly all actives have a fitted effect of over 55% in size
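Chicken DT40 Tdp1-/- cells stably complemented with human TDP1 were seeded at 400 cells/well with DMSO in place of 20 nM camptothecin. After compound pinning, cells grew at least 48 hr at 37 °C; viability read by CellTiter-Glo luminescence.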
Active calls of the source: *; u = inconclusive; x = no result given; ! = not active in a repeat; [ ] = dose if it differs, or a comment. Most compounds without a hit are left out; they make up all but 17% or so of the library. Unless noted, the call rests on the fitted dose curve; in most records, active means well fitted curve in the direction sought with a large enough effect; inconclusive means small, poorly fitted or top-dose-only effect, or another doubt; inactive means no such curve, though single readings can be large; an effect the other way counts as inactive or inconclusive. Potency means the concentration at half of the fitted maximal effect.

SMILES	ClpP mod	DT40 TDP1 CPT	TDP1 block	DT40 TDP1 no CPT
Cc1cc(/C=C/c2nc3ccccc3s2)ccc1N(C)C	0%	1.4µM*	x	1µM*
CCOc1cc(C(=O)N/N=C/c2cn(-c3ccccc3)nc2-c2cc3ccccc3o2)cc(OCC)c1OCC	-1%	23µM*	x	13µM*
COCCCNC(=O)c1c(N)n(/N=C/c2cccs2)c2nc3ccccc3nc12	32µM*	18µM*	0%	u
Cc1cc(N2CCOCC2)nc2ccc(NC(=S)NCCN(C)C)cc12	x	-1%	x	-1%
COc1cccc(CN2CCC(C(=O)NC(C)c3cccc4ccccc34)CC2)c1 (stereo not given)	-4%	23µM*	x	16µM*
Cc1ccc(-c2cc(-c3ccccc3Cl)c(C#N)c(N)n2)o1	u	u	7%	u
CC(NCc1ccc2c(c1)n(C)c(=O)n2C)c1ccccc1 (stereo not given)	-3%	-15%	7%	-1%
Fc1ccc(CNC(=S)Nc2cccc(C(F)(F)F)c2)cc1	u	u	3%	18µM*
CCOC(=O)COc1ccc2c(c1)C(=O)CC1(CCN(C(C)=O)CC1)O2	28µM*	-15%	7%	-5%
Cc1ccccc1OCC(O)Cn1c(NCc2ccco2)nc2c1c(=O)[nH]c(=O)n2C (stereo not given)	-2%	u	x	u
CN(C(=O)Nc1ccc(C(C)(C)C)cc1)C1CCCCC1	x	-25%	-1%	-5%
CN(C)c1cccc(-c2nnc(SCC(=O)NCc3ccco3)n2C)c1	-2%	-10%	x	0%
CCN1CCN(c2ccc(Nc3ccnc4ccccc34)cc2)CC1	-1%	12µM*	-4%	5.8µM*
COc1ccc(CN2CCN(Cc3c[nH]c4ccccc34)CC2)cc1	x	6.5µM*	x	13µM*
CC(c1ccncc1)C(C)c1ccncc1 (stereo not given)	-5%	-14%	-5%	0%
Cc1ccc(C)c(N2CCN(C(=O)c3cc(S(=O)(=O)N4CCCCC4)cn3C)CC2)c1	-2%	21µM*	7%	18µM*
CN1CCN2c3ncccc3Cc3ccccc3[C@@H]2C1	-8%	0%	x	-3%
CC(C)Sc1ncc(Cl)c(C(=O)N(Cc2ccc(F)cc2)C2CCS(=O)(=O)C2)n1 (stereo not given)	0%	u	5%	23µM*
Cc1ccc(C)c(N2CCN(C(=O)c3cc(S(=O)(=O)N4CCCC4)cn3C)CC2)c1	-1%	18µM*	4%	21µM*
Nc1ccccc1-n1cccc1	x	0%	1%	4%
O=C(O)/C=C/c1cn(-c2ccccc2)nc1-c1ccccc1	-5%	6%	x	18%
CCCCNC(C(=O)Nc1ccc(Cl)c([N+](=O)[O-])c1)c1ccccc1 (stereo not given)	-1%	u	-5%	21µM*
O=C(CCc1nnc2ccc(NCc3ccco3)nn12)Nc1ccccn1	1%	3%	25µM*	-15%
CCCOc1ccccc1/C=C(\C#N)C(=O)Nc1cccnc1	x	-3%	8%	-11%
C[C@@H]1CN([C@H](C)CO)C(=O)CCCn2nncc2CO[C@@H]1CN(C)C(=O)Nc1ccc2c(c1)OCO2	-2%	-12%	x	-23%
SMILES	ClpP mod	DT40 TDP1 CPT	TDP1 block	DT40 TDP1 no CPT
Cc1c(C(=O)N/N=C/C(C)C)[nH]c2c([N+](=O)[O-])cccc12	x	4%	4%	23µM*
CC1=C(C(=O)N2CCCCCC2)CC(CC(=O)NC2CCCC2)C(=O)N1Cc1ccccc1 (stereo not given)	1%	-29%	x	-16%
COc1ccccc1C(NC(=O)C1CCN(CCOc2ccc3ccccc3c2)CC1)c1ccccn1 (stereo not given)	-1%	15µM*	x	15µM*
CC12CCC(C(=O)CC1=O)C2(C)C (stereo not given)	1%	-16%	x	-2%
O=C(C[n+]1ccc(C(=O)N/N=C/c2ccc(O)cc2)cc1)c1ccccc1	1%	3%	6%	13%
CCOCCCNC(=O)NC(CCC(C)C)c1c(-n2cccc2)sc2c1CCN(C)C2 (stereo not given)	4%	16µM*	11%	16µM*
Clc1cccc(CNCCNCc2cccc(Cl)c2)c1	x	-22%	7%	u
O=c1c2ccccc2c(C=Nc2ccc(Cl)cn2)c(O)n1-c1cc(Cl)ccc1N1CCOCC1	2%	u	-2%	1.5µM*
Cc1nnc(-c2cccc(Br)c2)c2cn(-c3ccccc3)nc12	-1%	23µM*	3%	u
OC[C@@H]1CN(Cc2cccs2)C[C@H](n2cnc3c(N4CCN(c5ccccc5)CC4)ncnc32)O1	1%	23µM*	x	u
COc1ccc(C(=O)Nc2ccc(Cl)c(S(=O)(=O)Nc3ccccc3OC)c2)cc1	-6%	u	4%	u
Cc1cc2c(s1)c1cnn(Cc3ccccc3F)c(=O)c1n2C(C)C	x	x	-8%	x
COc1ccc(NC(=O)CSc2nc(-c3ccco3)nc3cc(=O)[nH]n23)cc1	-1%	-3%	x	-14%
C/C(=N\NC(=O)COc1ccccc1[N+](=O)[O-])c1cccc(NC(=O)c2ccncc2)c1	6%	u	-16%	8.2µM*
Cc1ccc2c(c1)N(C(=O)CCC(=O)N1CCC(C(N)=O)CC1)CC(C)O2 (stereo not given)	-3%	26µM*	x	5%
CCN(C[C@H]1N[C@@](C)(C(=O)OC)[C@H]2C(=O)N(Cc3ccccc3)C(=O)[C@@H]12)C(=O)c1ccc(C)cc1	1%	-4%	1%	-4%
COC(=O)C1=C(C)NC(=S)NC1c1ccc(-c2cc(Cl)ccc2Cl)o1 (stereo not given)	x	6.5µM*	x	5.8µM*
COc1ccc2sc(NCc3ccccc3)nc2c1	1%	-12%	4%	-10%
Cc1ccc(NC(=O)c2cccc(S(=O)(=O)N3CCCCC3)c2)cc1	x	-17%	x	u
CN(C)c1ccc(/C=C(/NC(=O)c2ccccc2)C(=O)N2CCCC2)cc1	x	u	-8%	-23%
Cc1nn2c(=O)cc(COC(=O)c3cccc(NC(=O)COc4ccc(C)c(C)c4)c3)nc2s1	u	17%	1%	-6%
c1csc(-c2nc3ccccn3c2NC2CCCCC2)c1	x	u	5%	u
O=C(N/N=C/c1ccc(O)c(O)c1)c1cc(-c2ccccc2)nc2ccccc12	-2%	8.2µM*	7%	u
CCOC(=O)c1c(NC(=O)c2cc(OC)c(OC)c(OC)c2)sc2c1CCCC2	-1%	7%	3%[12.3 µM]	3%
NC(=O)CC(NC(=O)Cc1ccc(Br)cc1)c1ccc(N2CCC(N3CCCC3)CC2)c([N+](=O)[O-])c1 (stereo not given)	-1%	-5%	x	-16%
OCCCNCc1cc2ccc(F)cc2nc1N1CCN(c2cccc(Cl)c2)CC1	x	-6%[9.04 µM]	x	-38%
CN(c1ccccc1)c1ccc(/C=N/NC(=O)CC#N)cc1	u	u	-2%	u

Screens from PubChem BioAssay.
